The values that follow come from PubChem BioAssay AID1273 (Columbia University Molecular Screening Center, 2008).

The whole screen tested about 130,000 compounds, of which about 1,200 (0.92%) were called active. This is one part of a sample in which actives are shown more often than they occur.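 Rule for the calls: active = inhibition above the mean plus 3 SD, with well images judged a real hit on visual review (cut at about 60% in these data, passing the limit was not always enough); inconclusive = inhibition over the cutoff but images rejected on review; inactive = inhibition not above the cutoff.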

The experiment can be described thus: insulin gene promoter suppression in islet cells – imaging, TRM-6 cells (human fetal islet line), eGFP reporter, cell count, primary screen (AID 1273;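 for normalized cell count: cells exposed to compound for 48 h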). Particulars: at 2 µM, reporter expression induced with tamoxifen; inhibition: stronger effect = higher value; normalized cell count: measured here: cell count, toxicity.
With `COc1cc(NC(=O)c2cccs2)ccc1NC(=O)c1ccccc1Cl`, the inhibition was 20% (inactive) and the normalized cell count turned out to be 118%.

As for `Cc1ccc(CNC(=O)CCNS(=O)(=O)c2ccc(Br)s2)cc1`, the inhibition is 37.5% (inactive) and the normalized cell count is 94.3%.

As for `CC(=O)c1ccc(NC(=O)C(C)NCc2ccc(Cl)cc2)cc1` (centres undefined), the inhibition is -189% (inactive) and the normalized cell count amounted to 58.5%.

Regarding `Cc1ccc(S(=O)(=O)N(C)C)cc1NC(=O)COC(=O)C1COc2ccccc2O1` (centres undefined), the inhibition was -44.4% (inactive) and the normalized cell count was determined as 51.1%.

As for `CCOC(=O)c1cc2ccccc2nc1C`, the inhibition is 57.1% (inactive) and the normalized cell count was 47.1%.

On to `CCC(=O)N1CCC(C(N)=O)(N2CCCCC2)CC1`, for which the inhibition was 33.3% (inactive) and the normalized cell count stood at 108%.

Regarding `CCN(CC)CCNC(=O)c1sc2ncn(CC(=O)Nc3ccc(C)c(Cl)c3)c(=O)c2c1C`, the inhibition is -14.3% (inactive) and the normalized cell count was 89.6%.

`O=C(CC1C(=O)NCCN1Cc1ccc(-c2ccccc2)cc1)NCc1ccncc1` (centres undefined): the inhibition was 0% (inactive) and the normalized cell count is 65.4%.

In the case of `Cc1ccc(S(=O)(=O)c2ccc(Oc3ccccc3)cc2)cc1`, the inhibition was -87.1% (inactive) and the normalized cell count is 116%.

As to `CN(C)CCNC(=O)C(C(=O)c1ccccc1)n1ccccc1=O` (centres undefined), the inhibition is 86.7% (active) and the normalized cell count was 49.3%.

`O=C(CSc1ccsc1[N+](=O)[O-])N1CCCCC1`: the inhibition was -33.3% (inactive) and the normalized cell count turned out to be 80.7%.

For the compound `COC(=O)CC1=NN(c2ccccc2)C(=O)C1`, the inhibition is 0% (inactive) and the normalized cell count was 102%.

For the compound `CC(C)C(=O)NCc1cc(-c2ccc(Cl)cc2)no1`, the inhibition is 55% (inactive) and the normalized cell count was determined as 86.2%.

Turning to `Cc1ccc(O/C=C2\OC(=O)c3ccccc32)cc1`, the inhibition was 81.2% (active) and the normalized cell count was 93%.

In the case of `CCCCOC(=O)Nc1nccs1`, the inhibition is 93.8% (active) and the normalized cell count was determined as 53.2%.

Take `Cc1cc(C#N)c(SCC(N)=O)nc1-c1ccc(F)cc1`: the inhibition was 14.3% (inactive) and the normalized cell count was determined as 121%.

Consider `COc1ccc2oc(=O)c(C(=O)N3CCCC3)cc2c1`, for which the inhibition is 44.4% (inactive) and the normalized cell count is 107%.

On to `Cc1nc(-c2ccc(NC(=O)c3cccs3)cc2)cs1`, for which the inhibition was 43.8% (inactive) and the normalized cell count was found to be 89.3%.

With `O=C(Nc1ccc(F)cc1)N1CCCC(c2nc3c(nnn3Cc3ccccc3Cl)c(=O)[nH]2)C1` (centres undefined), the inhibition was -42.9% (inactive) and the normalized cell count is 122%.

As to `CN(C)c1nccc(NCc2ccccc2)c1C#N`, the inhibition is 40.5% (inactive) and the normalized cell count is 140%.

On to `O=C(Nc1ccc(-c2ccc3nncn3n2)cc1)C1CCCCC1`, for which the inhibition is -25% (inactive) and the normalized cell count came out at 193%.

As for `COCC(=O)Nc1ccc(Br)cc1`, the inhibition was 73.3% (active) and the normalized cell count is 43.9%.

Turning to `CCOC(=O)c1ccc(NC(=O)C2CC(=O)Nc3nc4ccccc4n32)cc1` (centres undefined), the inhibition was -36.4% (inactive) and the normalized cell count is 131%.

For the compound `COc1ccc(OC)c(Cc2nnc(CCC(=O)NC3CCCC3)o2)c1`, the inhibition is 11.1% (inactive) and the normalized cell count is 95.3%.

For the compound `C/C(=C\C(=O)c1cccnc1)Nc1ccc(C)c(C)c1`, the inhibition was 85.7% (active) and the normalized cell count amounted to 74%.

`COC(=O)c1ccc(CN(c2ccccc2OC)S(=O)(=O)c2cccs2)o1`: the inhibition is 7.89% (inactive) and the normalized cell count turned out to be 71.6%.

As to `CCSC1=NCCN1S(=O)(=O)c1ccc(F)cc1`, the inhibition was 7.69% (inactive) and the normalized cell count stood at 130%.

With `Cc1cccc(C)c1NC(=O)C1(N(C(=O)c2ccccn2)c2ccc(O)cc2)CCCCC1`, the inhibition was 6.67% (inactive) and the normalized cell count worked out at 38.5%.

Take `Cc1ccc(NC(=O)C2(N3CCC3=O)CCCCC2)cc1`: the inhibition was -35.7% (inactive) and the normalized cell count stood at 133%.

As to `Cn1c(=O)n(CCc2ccccc2)c(=O)c2c1nc1n2CCCN1c1ccccc1`, the inhibition was -196% (inactive) and the normalized cell count stood at 86.5%.

Turning to `CCN(CC)Cc1c(C(=O)OC)nnn1-c1nonc1N`, the inhibition is 72.4% (active) and the normalized cell count is 14.1%.

Regarding `COc1cc(C(=O)Nc2nccs2)cc(OC)c1OC`, the inhibition was -25.3% (inactive) and the normalized cell count was 97.1%.

`CC(O)c1cccc(NC(=O)Cc2cccc3ccccc23)c1` (centres undefined): the inhibition was -38.9% (inactive) and the normalized cell count stood at 41%.

Turning to `CN(C)CCNC(=O)/C(=C/c1cccc([N+](=O)[O-])c1)NC(=O)c1ccccc1`, the inhibition is -14.3% (inactive) and the normalized cell count was 101%.

As for `O=Cc1ccc(OCc2cn3ccccc3n2)cc1`, the inhibition was 36.4% (inactive) and the normalized cell count was determined as 194%.

In the case of `Cc1ccc(NC(=O)N2CCC(c3nc4c(nnn4Cc4c(F)cccc4Cl)c(=O)[nH]3)CC2)cc1`, the inhibition was 6.25% (inactive) and the normalized cell count worked out at 107%.

For `CCOC(=O)Cn1nnnc1C`, the inhibition was 26.7% (inactive) and the normalized cell count came to 95.5%.

In the case of `N/C(=N\OC(=O)N1c2ccccc2Sc2ccccc21)c1ccc(Br)cc1`, the inhibition was 79.3% (active) and the normalized cell count came out at 124%.

Turning to `COc1ccc(C2CC(c3cccs3)=NN2C(=O)CSc2nncs2)cc1OC` (centres undefined), the inhibition was 66.7% (inactive) and the normalized cell count was 95.8%.

In the case of `Cc1ccc(CC(=O)Nc2cccc(C#N)c2)cc1`, the inhibition is -16.7% (inactive) and the normalized cell count was determined as 153%.

With `CCN(CC)CCn1c2ccc(Cl)cc2c2nc(C)sc21`, the inhibition was 46.1% (inactive) and the normalized cell count was 78.6%.

On to `C=CCSc1nc2ccccc2[nH]1`, for which the inhibition was 81.8% (active) and the normalized cell count is 184%.

For `Cc1cccc(N(C(=O)Cc2cccs2)C(C(=O)NC2CCCC2)c2ccsc2)c1` (centres undefined), the inhibition was -23.3% (inactive) and the normalized cell count was 119%.

For `CCCCn1nc(C(=O)Nc2ccc(S(=O)(=O)Nc3ncccn3)cc2)c2ccccc2c1=O`, the inhibition was 25% (inactive) and the normalized cell count was determined as 158%.

As to `Cc1cnc(C(=O)OCC(=O)Nc2ccc(Cl)cc2Cl)cn1`, the inhibition was 81.5% (active) and the normalized cell count came to 20%.

With `CCc1nnc(NS(=O)(=O)c2ccc(NC(=S)NC(=O)c3cccs3)cc2)s1`, the inhibition is -11.1% (inactive) and the normalized cell count worked out at 96.4%.

As to `COc1ccccc1CSc1nc2ccccc2[nH]1`, the inhibition is -54.8% (inactive) and the normalized cell count is 124%.

Turning to `CCN1CCN(c2ccc(NC(=O)c3cnccn3)cc2)CC1`, the inhibition is -35.7% (inactive) and the normalized cell count was determined as 74.9%.

`CCOC(=O)CSc1nc(C)cc2c1C(=O)OC2`: the inhibition is 28.6% (inactive) and the normalized cell count amounted to 94.5%.

Turning to `O=C(O)C1C2CC2CN1C(=O)c1ccc(Cl)cc1Cl` (centres undefined), the inhibition was -5.56% (inactive) and the normalized cell count was 121%.

Consider `CN(CC(=O)Nc1cccc2c1CCCC2)S(=O)(=O)c1ccc(Cl)cc1`, for which the inhibition was 38.5% (inactive) and the normalized cell count was 112%.

In the case of `Cc1cc(C)c2c(n1)nn1c(N3CCOCC3)cc(C)nc21`, the inhibition is 74.3% (active) and the normalized cell count was determined as 60.7%.

Consider `COc1cc(OC)cc(-c2nnc(N(C)C(=O)c3ccncc3)s2)c1`, for which the inhibition was 36.4% (inactive) and the normalized cell count was determined as 156%.

With `CCOC(=O)C1(Cc2ccc(Cl)cc2)CCN(C(=O)C2=NNC(=O)CC2)CC1`, the inhibition is -46.1% (inactive) and the normalized cell count was determined as 93.7%.

For `O=C(O)CSc1nnc(-c2ccc3c(c2)OCO3)n1-c1ccccc1`, the inhibition is 15% (inactive) and the normalized cell count was determined as 96.8%.

Consider `Cc1nn(-c2ccccc2)c(Cl)c1/C=C/C(=O)c1ccc(O)cc1`, for which the inhibition is -70.4% (inactive) and the normalized cell count turned out to be 111%.

For the compound `CC(C)(C)c1cc(=O)n2c(nc3ccccc32)[nH]1`, the inhibition is 29.4% (inactive) and the normalized cell count stood at 245%.

As a reminder, the inhibition is the change of the read-out against control, counted positive when it falls.
